The nature of test [1]: NCI Yeast Anticancer Drug Screen. Data for the rad50 strain (AID 155).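 Further: 0% = growth of vehicle-only cultures of the same strain.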 The conditions noted are these: S. cerevisiae rad50 strain growth inhibition, active compounds read high. In outline: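 Compounds were tested on a yeast strain with an engineered DNA damage repair alteration; the reported value is growth inhibition normalised to vehicle treatment.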
Test [2] in a line: NCI Yeast Anticancer Drug Screen. Data for the mec2-1 strain (AID 157). The conditions noted are these: S. cerevisiae mec2-1 strain, active compounds read high. In short, it runs like this:
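Using mec2-1 yeast: add compound, measure growth, express inhibition versus vehicle-treated cultures.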

Test [3] can be described thus: NCI Yeast Anticancer Drug Screen. Data for the sgs1 mgt1 strain (AID 161).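 Further: 0% = growth of cultures given vehicle only.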 The conditions noted are these: S. cerevisiae sgs1 mgt1 strain, active compounds read high. In short, it runs like this: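 This yeast growth screen uses a strain with defined DNA-repair lesions; compound-treated growth is compared with vehicle-treated growth.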
Test [4] is described as follows: NCI Yeast Anticancer Drug Screen. Data for the cln2 rad14 strain (AID 165).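 Further: 0% = growth equal to vehicle treated cultures.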 To be noted: S. cerevisiae cln2 rad14 strain, active compounds read high. In short, it runs like this:
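Yeast strain cln2 rad14, bearing defects in cell cycle control and DNA repair, serves as the test system; values reflect growth inhibition compared with vehicle.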

Test [5] in a line: NCI Yeast Anticancer Drug Screen. Data for the bub3 strain (AID 167). To be noted: S. cerevisiae bub3 mutant strain, active compounds read high. In outline: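 Growth of a checkpoint-deficient yeast mutant is measured after compound exposure. Values represent inhibition relative to vehicle.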
The nature of test [6]: NCI Yeast Anticancer Drug Screen. Data for the mlh1 rad18 strain (AID 175). To be noted: S. cerevisiae mlh1 rad18 strain growth inhibition, active compounds read high. In short, it runs like this:
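Steps: expose repair-defective yeast to compound; measure growth; express inhibition against vehicle-treated controls.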

The mark [7] stands for this setting: at 5.0 µM (retest, dose inferred, filed as 0.5).
Where [8] appears, read: at 50.0 µM (retest, dose inferred, filed as 5.0).

The record followed here is PubChem BioAssay (NCI).

Structures are written as SMILES. The panel holds about 79,000 compounds, 15% with a hit somewhere; the sample as a whole holds those more often. Unmarked numbers belong to inactive results. Activity calls are given as the source filed them. No stated cut-off is given here; in the data, active means growth inhibition above about 70%; inactive means the rest.

Regarding `ON=C1c2ccccc2-c2ccccc21`, the growth inhibition is 8% in test [1] (setting [7]); 58% in test [1] (setting [8]); 54.2% in test [1] (at 50.0 µM); 2% in test [2] (setting [7]); 21% in test [2] (setting [8]); -3.05% in test [2] (at 50.0 µM). For the same compound, the growth inhibition in test [3] (setting [7]) was 2%; in test [3] (setting [8]), 30%; in test [3] (at 50.0 µM) it was 41.5%; in test [4] (setting [7]), -12%; in test [4] (setting [8]), -6%; in test [4] (at 50.0 µM) it was -68.6%. Besides, the growth inhibition in test [5] (setting [7]) is -4%; in test [5] (setting [8]), 9%; in test [5] (at 50.0 µM), 30.9%; in test [6] (setting [7]), 9%; in test [6] (setting [8]), 58%; in test [6] (at 50.0 µM) it was 71.7% (active).
Turning to `O=C1N[C@H]2[C@H](CS[C@H]2CCCCC(=O)N(CCP(c2ccccc2)c2ccccc2)CCP(c2ccccc2)c2ccccc2)N1`, the growth inhibition is 2% in test [1] (setting [7]); 41% in test [1] (setting [8]); 59.4% in test [1] (at 50.0 µM); 1% in test [2] (setting [7]); 27% in test [2] (setting [8]); 16.4% in test [2] (at 50.0 µM). Also, the growth inhibition in test [3] (setting [7]) was 11%; in test [3] (setting [8]), 47%; in test [3] (at 50.0 µM), -5.85%; in test [4] (setting [7]) it was 9%; in test [4] (setting [8]), 23%; in test [4] (at 50.0 µM) it was -18.8%. For the same compound, the growth inhibition in test [5] (setting [7]) was 16%; in test [5] (setting [8]), 34%; in test [5] (at 50.0 µM), 7.8%; in test [6] (setting [7]) it was -15%; in test [6] (setting [8]), 8%; in test [6] (at 50.0 µM), -26.7%.
Turning to `O=C(C[n+]1ccc2ccccc2c1)c1ccc(-c2ccccc2)cc1`, the growth inhibition was -5% in test [1] (setting [7]); 97% (active) in test [1] (setting [8]); 98.2% (active) in test [1] (at 50.0 µM); -2% in test [2] (setting [7]); 98% (active) in test [2] (setting [8]); 97.8% (active) in test [2] (at 50.0 µM). Also, the growth inhibition in test [3] (setting [7]) is -3%; in test [3] (setting [8]) it was 97% (active); in test [3] (at 50.0 µM) it was 98% (active); in test [4] (setting [7]), -4%; in test [4] (setting [8]) it was 96% (active); in test [4] (at 50.0 µM), 96.8% (active). In addition, the growth inhibition was -5% in test [5] (setting [7]); 98% (active) in test [5] (setting [8]); 98.5% (active) in test [5] (at 50.0 µM); -7% in test [6] (setting [7]); 98% (active) in test [6] (setting [8]); 97.8% (active) in test [6] (at 50.0 µM).
As for `CCOC(=O)c1[nH]n(-c2ccccc2)c(=O)c1/C=N/C(=S)Nc1ccccc1OC`, the growth inhibition in test [1] (setting [7]) was -7%; in test [1] (setting [8]), -3%; in test [1] (at 50.0 µM) it was 0.4%; in test [2] (setting [7]), -14%; in test [2] (setting [8]) it was -11%; in test [2] (at 50.0 µM) it was -31.6%. Further, the growth inhibition in test [3] (setting [7]) was -5%; in test [3] (setting [8]), -3%; in test [3] (at 50.0 µM), -18.1%; in test [4] (setting [7]) it was -23%; in test [4] (setting [8]) it was -12%; in test [4] (at 50.0 µM), 44.6%. For the same compound, the growth inhibition in test [5] (setting [7]) is 0%; in test [5] (setting [8]), -9%; in test [5] (at 50.0 µM), 10.1%; in test [6] (setting [7]) it was -2%; in test [6] (setting [8]), 1%; in test [6] (at 50.0 µM) it was -16.2%.
For the compound `CCOC(=O)C(=CNC(=S)Nc1c(CC)cccc1C(C)(C)C)C(=O)OCC`, the growth inhibition in test [1] (setting [7]) was 6%; in test [1] (setting [8]) it was 74% (active); in test [1] (at 50.0 µM), 85.2% (active); in test [2] (setting [7]), -13%; in test [2] (setting [8]), 44%; in test [2] (at 50.0 µM), 75.5% (active). The growth inhibition in test [3] (setting [7]) was -2%; in test [3] (setting [8]), 27%; in test [3] (at 50.0 µM), 77% (active); in test [4] (setting [7]) it was 1%; in test [4] (setting [8]) it was 52%; in test [4] (at 50.0 µM), 76.3% (active). In addition, the growth inhibition is -11% in test [5] (setting [7]); 58% in test [5] (setting [8]); 84.2% (active) in test [5] (at 50.0 µM); -11% in test [6] (setting [7]); 67% in test [6] (setting [8]); 86.8% (active) in test [6] (at 50.0 µM).
As for `Nc1ccc(Cc2ccc(N)cc2[N+](=O)[O-])c([N+](=O)[O-])c1`, the growth inhibition in test [1] (setting [7]) was 1%; in test [1] (setting [8]), 0%; in test [1] (at 50.0 µM), 14.6%; in test [2] (setting [7]), 5%; in test [2] (setting [8]), 7%; in test [2] (at 50.0 µM) it was 25.9%. For the same compound, the growth inhibition in test [3] (setting [7]) was 6%; in test [3] (setting [8]), 74% (active); in test [3] (at 50.0 µM), 66.8%; in test [4] (setting [7]) it was 5%; in test [4] (setting [8]), 31%; in test [4] (at 50.0 µM) it was 39%. Moreover, the growth inhibition in test [5] (setting [7]) is -4%; in test [5] (setting [8]), -3%; in test [5] (at 50.0 µM) it was 35.4%; in test [6] (setting [7]), -6%; in test [6] (setting [8]), -2%; in test [6] (at 50.0 µM), -18.9%.
For `O=C1c2cc3c(cc2CC1Br)CCC3` (configuration not stated), the growth inhibition in test [1] (setting [7]) is 99% (active); in test [1] (setting [8]), 99% (active); in test [1] (at 50.0 µM), 79.5% (active); in test [2] (setting [7]), 99% (active); in test [2] (setting [8]) it was 100% (active); in test [2] (at 50.0 µM), 87% (active). The growth inhibition in test [3] (setting [7]) was 99% (active); in test [3] (setting [8]) it was 99% (active); in test [3] (at 50.0 µM), 88.3% (active); in test [4] (setting [7]) it was 98% (active); in test [4] (setting [8]), 99% (active); in test [4] (at 50.0 µM), 90.2% (active). Besides, the growth inhibition in test [5] (setting [7]) is 99% (active); in test [5] (setting [8]), 99% (active); in test [5] (at 50.0 µM), 89.5% (active); in test [6] (setting [7]), 99% (active); in test [6] (setting [8]) it was 99% (active); in test [6] (at 50.0 µM) it was 92.4% (active).
Consider `COC(=O)/C=C1/Nc2ccc(Cl)cc2C(=O)NC1=O`, for which the growth inhibition in test [1] (setting [7]) is 44%; in test [1] (setting [8]), 56%; in test [1] (at 50.0 µM) it was 39.3%; in test [2] (setting [7]), 36%; in test [2] (setting [8]), 45%; in test [2] (at 50.0 µM), 27.2%. Moreover, the growth inhibition in test [3] (setting [7]) was 36%; in test [3] (setting [8]) it was 54%; in test [3] (at 50.0 µM), 58.9%; in test [4] (setting [7]), 23%; in test [4] (setting [8]) it was 42%; in test [4] (at 50.0 µM), 28.9%. The growth inhibition in test [5] (setting [7]) was 41%; in test [5] (setting [8]), 80% (active); in test [5] (at 50.0 µM) it was 30.8%; in test [6] (setting [7]) it was 40%; in test [6] (setting [8]) it was 52%; in test [6] (at 50.0 µM), 33.5%.
Turning to `Nc1ccccc1OCC(O)CN1CCN(Cc2ccccc2)CC1` (configuration not stated), the growth inhibition was -7% in test [1] (setting [7]); 23% in test [1] (setting [8]); 72.1% (active) in test [1] (at 50.0 µM); -4% in test [2] (setting [7]); 15% in test [2] (setting [8]); 41% in test [2] (at 50.0 µM). In addition, the growth inhibition is -11% in test [3] (setting [7]); 42% in test [3] (setting [8]); 75.6% (active) in test [3] (at 50.0 µM); -4% in test [4] (setting [7]); 17% in test [4] (setting [8]); 16% in test [4] (at 50.0 µM). Besides, the growth inhibition was -1% in test [5] (setting [7]); 9% in test [5] (setting [8]); 23.9% in test [5] (at 50.0 µM); 14% in test [6] (setting [7]); 55% in test [6] (setting [8]); 22.5% in test [6] (at 50.0 µM).
